# Values joined by “and” are separate entries in the source; they are usually repeats but may differ in a detail not shown here. Identical values can stand only once. Active and inactive are the calls of the source. The calls were made as follows: active = hit-call score of the fitted dose curve at least 0.9, where 1 is the maximum; inactive = score below 0.9.
# Key:
# [1] = target: Nuclear respiratory factor 1 (Homo sapiens) (UniProt Q16656); assay: ATG_NRF1_CIS: Attagene CIS-FACTORIAL HepG2 Assay for human Nuclear Respiratory Factor 1 (NRF1) Orphan Gene (AID 2282987); settings: HepG2 NRF1 cis-element reporter, Attagene multiplex; actives raise or lower the signal
# Sequence of Nuclear respiratory factor 1 (Homo sapiens) (Q16656 whole entry, looked up): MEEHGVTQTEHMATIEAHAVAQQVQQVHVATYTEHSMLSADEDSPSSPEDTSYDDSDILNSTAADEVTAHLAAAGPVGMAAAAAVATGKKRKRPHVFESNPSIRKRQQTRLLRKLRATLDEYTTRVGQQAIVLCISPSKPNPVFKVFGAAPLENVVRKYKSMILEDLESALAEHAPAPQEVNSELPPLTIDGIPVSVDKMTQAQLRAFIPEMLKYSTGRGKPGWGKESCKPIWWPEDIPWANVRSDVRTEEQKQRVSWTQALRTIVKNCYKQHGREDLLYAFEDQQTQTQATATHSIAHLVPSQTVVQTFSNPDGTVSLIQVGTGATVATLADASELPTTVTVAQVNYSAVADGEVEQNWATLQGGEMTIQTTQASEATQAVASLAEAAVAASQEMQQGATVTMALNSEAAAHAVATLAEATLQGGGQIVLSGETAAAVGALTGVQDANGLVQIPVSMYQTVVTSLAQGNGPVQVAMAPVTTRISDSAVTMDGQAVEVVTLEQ
# Procedure, shortened: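 Endogenous NRF1-driven reporter transcription measured in transiently transfected human HepG2 liver cells. Readout: reporter mRNA by RT-PCR and capillary electrophoresis with fluorescence detection, 24 h post-dosing. Gain or loss of signal fitted relative to DMSO baseline.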
# [2] = ATG_NFI_CIS: Attagene CIS-FACTORIAL HepG2 Assay for human Nuclear Factor I (NFI) (AID 2282989); settings: HepG2 cis-regulatory reporter, NFI response element transcription; actives raise or lower the signal
# Procedure, shortened: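 Reporter transcription driven by endogenous transcription factors in HepG2 cells; 24 h treatment. Quantitation by labelled RT-PCR fragments on capillary electrophoresis, gain- or loss-of-signal relative to DMSO.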
# [3] = target: Myc proto-oncogene protein (Homo sapiens) (UniProt P01106); assay: ATG_Myc_CIS: Attagene CIS-FACTORIAL HepG2 Assay for human Myelocytomatosis (Myc) Proto-Oncogene Transcription Factor (AID 2282990); settings: HepG2, Attagene cis-reporter transcription factor activity; actives raise or lower the signal
# Sequence of Myc proto-oncogene protein (Homo sapiens) (P01106 whole entry, looked up): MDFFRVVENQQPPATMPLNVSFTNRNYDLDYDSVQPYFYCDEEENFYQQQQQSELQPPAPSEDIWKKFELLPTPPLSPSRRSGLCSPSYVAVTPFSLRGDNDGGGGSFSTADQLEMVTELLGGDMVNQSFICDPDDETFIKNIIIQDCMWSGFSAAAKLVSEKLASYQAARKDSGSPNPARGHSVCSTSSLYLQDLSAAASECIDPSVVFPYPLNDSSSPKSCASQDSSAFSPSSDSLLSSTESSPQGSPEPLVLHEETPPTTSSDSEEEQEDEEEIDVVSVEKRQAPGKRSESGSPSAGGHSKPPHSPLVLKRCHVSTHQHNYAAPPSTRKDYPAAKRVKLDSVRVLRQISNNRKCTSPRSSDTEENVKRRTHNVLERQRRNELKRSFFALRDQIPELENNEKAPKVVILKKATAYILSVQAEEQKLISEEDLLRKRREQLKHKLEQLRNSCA
# Procedure, shortened: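 DMSO-normalised, bidirectionally fitted reporter mRNA signal. HepG2 cells transfected with cis reporter constructs, treated 24 h; transcripts detected by RT-PCR, 6-FAM primer extension and CE.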
# [4] = ATG_NRF2_ARE_CIS: Attagene CIS-FACTORIAL HepG2 Assay for human Nuclear Factor Erythroid 2 Related Factor 2 (NFR2) response to Antioxidant Response Elements (ARE) (AID 2282992); settings: HepG2 Attagene ARE/NRF2 reporter, transcription factor activity; actives raise or lower the signal
# Procedure, shortened: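 Fluorescence intensity of reporter-specific cDNA fragments, separated by capillary electrophoresis, reflects mRNA induction in transfected HepG2 cells at 24 h. Activity is fitted bidirectionally, DMSO serving as baseline.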
# [5] = ATG_Oct_MLP_CIS: Attagene CIS-FACTORIAL HepG2 Assay for human Octamer-Binding Transcription Factor (Oct) (AID 2282993); settings: HepG2 Attagene cis-factorial Oct reporter, mRNA; actives raise or lower the signal
# Procedure, shortened: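 Transfected HepG2 cells, 24 h treatment. Reporter mRNA quantified by RT-PCR–capillary electrophoresis; bidirectional fitting against DMSO.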
# [6] = ATG_NF_kB_CIS: Attagene CIS-FACTORIAL HepG2 Assay for human Nuclear Factor Kappa B (NF-kB) (AID 2282991); settings: HepG2 Attagene cis-factorial NF-kB reporter mRNA; actives raise or lower the signal
# Procedure, shortened: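 Read-out: reporter transcript levels quantified by RT-PCR plus capillary electrophoresis of 6-FAM-labelled, HpaI-cut fragments. Transfected HepG2 cells, 24 h compound exposure, endogenous NF-kB-driven cis element; gain or loss scored versus DMSO.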
# [7] = BSK_3C_TissueFactor: BioMAP Diversity Plus: 3C Assay for Tissue Factor Biomarker Activity (AID 2282997); settings: BioMAP 3C HUVEC, tissue factor biomarker readout; actives raise or lower the signal
# Procedure, shortened: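 After a 24 h chemical exposure of primary human umbilical vein endothelial cells, Tissue Factor levels were quantified by ELISA.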
# [8] = BSK_3C_uPAR: BioMAP Diversity Plus: 3C Assay for Urokinase-type plasminogen activator receptor (uPAR) Biomarker Activity (AID 2282998); settings: BioMAP 3C HUVEC, uPAR biomarker ELISA; actives raise or lower the signal
# Procedure, shortened: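 Readout: ELISA for surface uPAR. System: human umbilical vein endothelial primary cells, 24 h after chemical exposure. Analysis: bidirectional fit, DMSO baseline.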
# [9] = BSK_3C_VCAM1: BioMAP Diversity Plus: 3C Assay for Vascular cell adhesion molecule 1 (VCAM1) Biomarker Activity (AID 2282999); settings: BioMAP 3C HUVEC, VCAM1 ELISA, cytokine-stimulated; actives raise or lower the signal
# Procedure, shortened: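 Vascular primary endothelium (human umbilical vein) was exposed to chemicals and assayed 24 h later. VCAM-1 levels came from ELISA, with DMSO serving as baseline for bidirectional fitting.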
# [10] = target: Cellular tumor antigen p53 (Homo sapiens) (UniProt P04637); assay: ATG_p53_CIS: Attagene CIS-FACTORIAL HepG2 Assay for human p53 Transcription Factor (AID 2282994); settings: HepG2 p53 cis-element reporter, Attagene mRNA; actives raise or lower the signal
# Sequence of Cellular tumor antigen p53 (Homo sapiens) (P04637 whole entry, looked up): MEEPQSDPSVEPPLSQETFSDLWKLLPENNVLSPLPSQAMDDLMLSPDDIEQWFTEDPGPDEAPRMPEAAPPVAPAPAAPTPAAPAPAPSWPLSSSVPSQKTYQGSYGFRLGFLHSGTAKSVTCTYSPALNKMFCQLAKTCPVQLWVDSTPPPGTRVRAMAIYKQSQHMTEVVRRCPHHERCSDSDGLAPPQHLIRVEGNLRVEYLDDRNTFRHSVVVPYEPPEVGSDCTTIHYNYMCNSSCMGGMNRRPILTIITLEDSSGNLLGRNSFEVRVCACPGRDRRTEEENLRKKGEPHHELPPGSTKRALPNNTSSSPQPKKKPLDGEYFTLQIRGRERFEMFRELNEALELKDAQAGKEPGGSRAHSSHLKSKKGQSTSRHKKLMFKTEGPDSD
# Procedure, shortened: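 Transiently transfected HepG2 (multiple cis reporter transcription units); exposure 24 h; reporter RNA via RT-PCR, 6-FAM extension, 2 h HpaI digest at 37 C, CE detection; DMSO baseline.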
smiles,measurement,setting,value
CN(C)c1ccc2nc3ccc(=[N+](C)C)cc-3sc2c1,AC50,[1],15 µM (active)
same,outcome,[2],inactive
same,outcome,[3],inactive
same,AC50,[4],2.2 µM (active)
same,outcome,[5],inactive
c1ccc2sc(SSN3CCOCC3)nc2c1,AC50,[1],100 µM (active)
same,AC50,[2],75 µM (active)
same,AC50,[3],76.3 µM (active)
same,outcome,[6],inactive
same,AC50,[4],48.8 µM (active)
same,AC50,[5],100 µM (active)
same,AC50,[7],9.51 µM (active)
same,AC50,[8],4.34 µM (active)
same,AC50,[9],8.13 µM (active)
COc1ccc(C(=O)/C(Br)=C\C(=O)O)cc1,outcome,[1],inactive
same,outcome,[2],inactive
same,outcome,[3],inactive
same,AC50,[6],13 µM (active)
same,AC50,[4],2.53 µM (active)
same,AC50,[5],49.4 µM (active)
same,outcome,[10],inactive
same,AC50,[7],11.9 µM (active) and 10.2 µM (active)
same,AC50,[8],29.7 µM (active) and 31.7 µM (active)
same,AC50,[9],14.2 µM (active) and 20 µM (active)
Fc1ccc(Br)cc1,outcome,[1],inactive
same,outcome,[2],inactive
same,outcome,[3],inactive
same,outcome,[6],inactive
same,outcome,[4],inactive
same,outcome,[5],inactive
same,outcome,[10],inactive
same,outcome,[7],inactive
same,outcome,[8],inactive
same,outcome,[9],inactive
C=CCCCCCCCCC=O,outcome,[1],inactive
same,outcome,[2],inactive
same,outcome,[3],inactive
same,outcome,[6],inactive
same,outcome,[4],inactive
same,outcome,[5],inactive
same,outcome,[7],inactive
same,outcome,[8],inactive
same,outcome,[9],inactive
CC(C)c1cccc(C(C)C)c1N,outcome,[1],inactive
same,outcome,[2],inactive
same,outcome,[3],inactive
same,outcome,[6],inactive
same,outcome,[4],inactive
same,outcome,[5],inactive
same,outcome,[10],inactive
same,outcome,[7],inactive
same,outcome,[8],inactive
same,outcome,[9],inactive
COC(=O)C=Cc1ccccc1,outcome,[1],inactive
same,outcome,[2],inactive
same,outcome,[3],inactive
same,outcome,[4],inactive
same,outcome,[5],inactive
Nc1nc(N)nc(-c2ccccc2)n1,outcome,[1],inactive
same,outcome,[2],inactive
same,outcome,[3],inactive
same,outcome,[6],inactive
same,outcome,[4],inactive
same,outcome,[5],inactive
same,outcome,[7],inactive
same,outcome,[8],inactive
same,outcome,[9],inactive
CC/C=C\C/C=C\C/C=C\CCCCCCCC(=O)OC,outcome,[1],inactive
same,outcome,[2],inactive
same,outcome,[3],inactive
same,AC50,[6],32.4 µM (active)
same,AC50,[4],48.1 µM (active)
same,AC50,[5],135 µM (active)
same,outcome,[10],inactive
same,AC50,[7],13.5 µM (active)
same,AC50,[8],31.6 µM (active)
same,AC50,[9],14.2 µM (active)
CC1(C)CC(O)CC(C)(C)N1[O],outcome,[1],inactive
same,outcome,[2],inactive
same,outcome,[3],inactive
same,outcome,[6],inactive
same,AC50,[4],26.6 µM (active)
same,outcome,[5],inactive
same,outcome,[7],inactive
same,outcome,[8],inactive
same,outcome,[9],inactive
CCCCCCC=O,outcome,[1],inactive
same,outcome,[2],inactive
same,outcome,[3],inactive
same,outcome,[6],inactive
same,outcome,[4],inactive
same,outcome,[5],inactive
same,outcome,[10],inactive
same,outcome,[7],inactive
same,outcome,[8],inactive
same,outcome,[9],inactive
CC(C)C(=O)OCCc1ccccc1,outcome,[1],inactive
same,outcome,[2],inactive
same,outcome,[3],inactive
same,outcome,[6],inactive
same,outcome,[4],inactive
same,outcome,[5],inactive
same,outcome,[7],inactive
same,outcome,[8],inactive
same,outcome,[9],inactive
CCCCNS(=O)(=O)c1ccc(C)cc1,outcome,[1],inactive
same,outcome,[2],inactive
same,outcome,[3],inactive
same,outcome,[4],inactive
same,outcome,[5],inactive
C=CC(=O)NC(C)(C)C,outcome,[1],inactive
same,outcome,[2],inactive
same,outcome,[3],inactive
same,outcome,[6],inactive
same,AC50,[4],28 µM (active)
same,outcome,[5],inactive
same,outcome,[7],inactive
same,outcome,[8],inactive
same,outcome,[9],inactive
O=C(OCCc1ccccc1)c1ccccc1,outcome,[1],inactive
same,outcome,[2],inactive
same,outcome,[3],inactive
same,outcome,[4],inactive
same,outcome,[5],inactive
O=C1CCCCCCCCCCCN1,outcome,[1],inactive
same,outcome,[2],inactive
same,outcome,[3],inactive
same,outcome,[6],inactive
same,outcome,[4],inactive
same,outcome,[5],inactive
same,outcome,[10],inactive
same,outcome,[7],inactive
same,outcome,[8],inactive
same,outcome,[9],inactive
Cc1c(O)cccc1O,outcome,[1],inactive
same,outcome,[2],inactive
same,outcome,[3],inactive
same,outcome,[6],inactive
same,outcome,[4],inactive
same,outcome,[5],inactive
same,outcome,[7],inactive
same,outcome,[8],inactive
same,outcome,[9],inactive
CC(c1cc(C(C)(C)C)cc(C(C)(C)C)c1O)c1cc(C(C)(C)C)cc(C(C)(C)C)c1O,outcome,[1],inactive
same,outcome,[2],inactive
same,outcome,[3],inactive
same,outcome,[6],inactive
same,outcome,[4],inactive
same,outcome,[5],inactive
same,outcome,[10],inactive
same,AC50,[7],0.464 µM (active)
same,outcome,[8],inactive
same,outcome,[9],inactive
CCCCCCOC(=O)CCCCC(=O)OCCCCCC,outcome,[1],inactive
same,outcome,[2],inactive
same,outcome,[3],inactive
same,outcome,[6],inactive
same,outcome,[4],inactive
same,outcome,[5],inactive
same,outcome,[7],inactive
same,outcome,[8],inactive
same,outcome,[9],inactive
C=CCCCCCCCCOC(C)=O,outcome,[1],inactive
same,outcome,[2],inactive
same,outcome,[3],inactive
same,outcome,[4],inactive
same,outcome,[5],inactive
CC=C(C)C=CC=C(C)C,outcome,[1],inactive
same,outcome,[2],inactive
same,outcome,[3],inactive
same,outcome,[6],inactive
same,AC50,[4],26.8 µM (active)
same,outcome,[5],inactive
same,outcome,[10],inactive
same,AC50,[7],20 µM (active)
same,outcome,[8],inactive
same,AC50,[9],18.6 µM (active)
COC(OC)(C(=O)c1ccccc1)c1ccccc1,outcome,[1],inactive
same,outcome,[2],inactive
same,outcome,[3],inactive
same,outcome,[6],inactive
same,outcome,[4],inactive
same,outcome,[5],inactive
same,outcome,[7],inactive
same,outcome,[8],inactive
same,outcome,[9],inactive
Nc1ccc(C(=O)O)cc1,outcome,[1],inactive
same,outcome,[2],inactive
same,outcome,[3],inactive
same,outcome,[6],inactive
same,outcome,[4],inactive
same,outcome,[5],inactive
same,outcome,[10],inactive
same,outcome,[7],inactive
same,outcome,[8],inactive
same,outcome,[9],inactive
CC(C)CCCCCOC(=O)CS,outcome,[1],inactive
same,outcome,[2],inactive
same,outcome,[3],inactive
same,outcome,[6],inactive
same,AC50,[4],19.5 µM (active)
same,outcome,[5],inactive
same,outcome,[7],inactive
same,outcome,[8],inactive
same,outcome,[9],inactive

# — PubChem BioAssay (EPA / NIEHS)
